PubChem BioAssay AID1159580 (chemical genetic matrix, 2015)
Among all 5,500 compounds or so, about 2,000 (36%) were called active. Another 18% or so got no clear call; they are omitted. Cut-off read from the data, not from the text of the source: active = normalized growth mostly below about 0.91 (no sharp cut-off); inconclusive = no clear call, values can overlap the other calls; inactive = mostly above about 0.92. The list shows a part of the results.

Assay: chemical genetic growth profiling, strain panel (AID 1159580);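 note: tested at 20 µM; growth read once vehicle control cultures reached saturation at 30 °C; 1 = growth at the plate median or of vehicle wells; lower values mean less growth of the strain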
Settings: growth OD
[1] = S. cerevisiae deletion strains, locus YHR030C, strain SLT2, active compounds read low
[2] = S. cerevisiae deletion strains, locus YJL187C, strain SWE1, active compounds read low

Measured: normalized growth

N/C(Cc1cccc2ccccc12)=N/O
active: S. cerevisiae deletion strains, locus YPL241C, strain CIN2, active compounds read low 1.22 [resistant]
inactive: S. cerevisiae deletion strains, locus YAL013W, strain DEP1, active compounds read low 1 | S. cerevisiae deletion strains, locus YBR229C, strain ROT2, active compounds read low 1.02 | S. cerevisiae deletion strains, locus YDL101C, strain DUN1, active compounds read low 1.01 | S. cerevisiae deletion strains, locus YDR150W, strain NUM1, active compounds read low 0.986 | S. cerevisiae deletion strains, locus YEL061C, strain CIN8, active compounds read low 1.02 | S. cerevisiae deletion strains, locus YGR078C, strain PAC10, active compounds read low 1.01 | [1] 1.02 | S. cerevisiae deletion strains, locus YHR087W, strain rtc3, active compounds read low 1.02 | [2] 1.02 | S. cerevisiae deletion strains, locus YJR043C, strain POL32, active compounds read low 1.02 | S. cerevisiae deletion strains, locus YJR075W, strain HOC1, active compounds read low 1.05 | S. cerevisiae deletion strains, locus YKL190W, strain CNB1, active compounds read low 1.02 | S. cerevisiae deletion strains, locus YLR039C, strain RIC1, active compounds read low 1.06 | S. cerevisiae deletion strains, locus YLR058C, strain SHM2 (second series), active compounds read low 1.01 | S. cerevisiae deletion strains, locus YLR085C, strain ARP6, active compounds read low 1.14 | S. cerevisiae deletion strains, locus YLR262C, strain YPT6, active compounds read low 1.02 | S. cerevisiae deletion strains, locus YML094W, strain GIM5, active compounds read low 1.01 | S. cerevisiae deletion strains, locus YMR219W, strain ESC1, active compounds read low 1.03 | S. cerevisiae deletion strains, locus YMR263W, strain SAP30, active compounds read low 1.04 | S. cerevisiae deletion strains, locus YMR307W, strain GAS1, active compounds read low 1.17 | S. cerevisiae deletion strains, locus YNL153C, strain GIM3, active compounds read low 0.997 | S. cerevisiae deletion strains, locus YNL298W, strain CLA4 (second series), active compounds read low 1.02 | S. cerevisiae deletion strains, locus YNL322C, strain KRE1, active compounds read low 1 | S. cerevisiae deletion strains, locus YNR030W, strain Alg12, active compounds read low 1 | S. cerevisiae deletion strains, locus YOL006C, strain TOP1, active compounds read low 1.05 | S. cerevisiae deletion strains, locus YPL055C, strain LGE1, active compounds read low 0.897 | S. cerevisiae deletion strains, locus YPR135W, strain CTF4, active compounds read low 0.945 | S. cerevisiae strains, strain wild type, active compounds read low 1.02

O=P1(NCCCl)OCCCN1CCCl (centres undefined)
inactive: S. cerevisiae deletion strains, locus YAL021C, strain ccr4, active compounds read low 0.964 | S. cerevisiae deletion strains, locus YAL026C, strain drs2, active compounds read low 0.991 | S. cerevisiae deletion strains, locus YAL030W, strain snc1, active compounds read low 0.992 | S. cerevisiae deletion strains, locus YBL061C, strain skt5, active compounds read low 0.993 | S. cerevisiae deletion strains, locus YBR009C, strain hhf1, active compounds read low 1.01 | S. cerevisiae deletion strains, locus YBR023C, strain chs3, active compounds read low 0.987 | S. cerevisiae deletion strains, locus YBR171W, strain sec66, active compounds read low 0.98 | S. cerevisiae deletion strains, locus YBR231C, strain swc5, active compounds read low 1 | S. cerevisiae deletion strains, locus YBR279W, strain paf1, active compounds read low 0.997 | S. cerevisiae deletion strains, locus YCL011C, strain gbp2, active compounds read low 0.975 | S. cerevisiae deletion strains, locus YCL016C, strain dcc1, active compounds read low 0.992 | S. cerevisiae deletion strains, locus YCL061C, strain MRC1, active compounds read low 0.987 | S. cerevisiae deletion strains, locus YCL069W, strain vba3, active compounds read low 0.989 | S. cerevisiae deletion strains, locus YCR088W, strain abp1, active compounds read low 0.971 | S. cerevisiae deletion strains, locus YDL005C, strain med2, active compounds read low 0.995 | S. cerevisiae deletion strains, locus YDL040C, strain nat1, active compounds read low 0.987 | S. cerevisiae deletion strains, locus YDR001C, strain nth1, active compounds read low 0.985 | S. cerevisiae deletion strains, locus YDR069C, strain doa4, active compounds read low 0.995 | S. cerevisiae deletion strains, locus YDR137W, strain rgp1, active compounds read low 0.988 | S. cerevisiae deletion strains, locus YDR159W, strain sac3, active compounds read low 0.982 | S. cerevisiae deletion strains, locus YDR195W, strain ref2 0.985 | S. cerevisiae deletion strains, locus YDR297W, strain sur2, active compounds read low 0.99 | S. cerevisiae deletion strains, locus YDR334W, strain swr1, active compounds read low 0.969 | S. cerevisiae deletion strains, locus YDR335W, strain msn5, active compounds read low 0.976 | S. cerevisiae deletion strains, locus YDR392W, strain spt3, active compounds read low 1.01 | S. cerevisiae deletion strains, locus YEL003W, strain gim4, active compounds read low 0.983 | S. cerevisiae deletion strains, locus YEL037C, strain rad23, active compounds read low 0.95 | S. cerevisiae deletion strains, locus YEL061C, strain CIN8 (second series), active compounds read low 0.977 | S. cerevisiae deletion strains, locus YER015W, strain faa2, active compounds read low 0.99 | S. cerevisiae deletion strains, locus YER016W, strain bim1, active compounds read low 0.986 | S. cerevisiae deletion strains, locus YER111C, strain swi4, active compounds read low 1 | S. cerevisiae deletion strains, locus YER155C, strain BEM2 (second series), active compounds read low 1.01 | S. cerevisiae deletion strains, locus YFR010W, strain ubp6, active compounds read low 0.96 | S. cerevisiae deletion strains, locus YGL167C, strain pmr1, active compounds read low 0.992 | S. cerevisiae deletion strains, locus YGL173C, strain kem1, active compounds read low 0.984 | S. cerevisiae deletion strains, locus YGL227W, strain vid30, active compounds read low 0.993 | S. cerevisiae deletion strains, locus YGL240W, strain doc1, active compounds read low 1.02 | S. cerevisiae deletion strains, locus YGL253W, strain hxk2, active compounds read low 0.986 | S. cerevisiae deletion strains, locus YHR013C, strain ard1, active compounds read low 0.996 | S. cerevisiae deletion strains, locus YHR027C, strain rpn1, active compounds read low 0.981 | [1] 0.967 | S. cerevisiae deletion strains, locus YHR079C, strain IRE1, active compounds read low 0.971 | S. cerevisiae deletion strains, locus YHR142W, strain chs7, active compounds read low 0.943 | S. cerevisiae deletion strains, locus YJL092W, strain hpr5, active compounds read low 0.975 | S. cerevisiae deletion strains, locus YJL095W, strain BCK1 (second series), active compounds read low 0.995 | S. cerevisiae deletion strains, locus YJL095W, strain BCK1, active compounds read low 0.989 | S. cerevisiae deletion strains, locus YJL115W, strain asf1, active compounds read low 0.971 | S. cerevisiae deletion strains, locus YJL129C, strain trk1, active compounds read low 0.97 | S. cerevisiae deletion strains, locus YJL154C, strain vps35, active compounds read low 0.992 | S. cerevisiae deletion strains, locus YJL164C, strain tpk1, active compounds read low 0.979 | S. cerevisiae deletion strains, locus YJL166W, strain qcr8, active compounds read low 0.998 | [2] 0.99 | S. cerevisiae deletion strains, locus YJR066W, strain TOR1, active compounds read low 0.921 | S. cerevisiae deletion strains, locus YKL160W, strain elf1, active compounds read low 0.986 | S. cerevisiae deletion strains, locus YKR026C, strain gcn3, active compounds read low 0.971 | S. cerevisiae deletion strains, locus YKR091W, strain srl3, active compounds read low 0.99 | S. cerevisiae deletion strains, locus YLL001W, strain dnm1, active compounds read low 0.968 | S. cerevisiae deletion strains, locus YLL026W, active compounds read low 1 | S. cerevisiae deletion strains, locus YLL041C, strain sdh2, active compounds read low 0.987 | S. cerevisiae deletion strains, locus YLR027C, strain aat2, active compounds read low 0.988 | S. cerevisiae deletion strains, locus YLR113W, strain HOG1, active compounds read low 1 | S. cerevisiae deletion strains, locus YLR221C, strain rsa3, active compounds read low 0.981 | S. cerevisiae deletion strains, locus YLR258W, strain gsy2, active compounds read low 0.996 | S. cerevisiae deletion strains, locus YLR262C, strain YPT6 (second series), active compounds read low 1.01 | S. cerevisiae deletion strains, locus YLR320W, strain mms22, active compounds read low 1.01 | S. cerevisiae deletion strains, locus YLR342W, strain FKS1, active compounds read low 0.99 | S. cerevisiae deletion strains, locus YLR357W, strain rsc2, active compounds read low 0.991 | S. cerevisiae deletion strains, locus YLR370C, strain arc18, active compounds read low 0.986 | S. cerevisiae deletion strains, locus YLR384C, strain iki3, active compounds read low 0.981 | S. cerevisiae deletion strains, locus YML120C, strain ndi1, active compounds read low 0.968 | S. cerevisiae deletion strains, locus YMR058W, strain fet3, active compounds read low 0.982 | S. cerevisiae deletion strains, locus YMR125W, strain sto1, active compounds read low 0.992 | S. cerevisiae deletion strains, locus YMR129W, active compounds read low 0.983 | S. cerevisiae deletion strains, locus YMR205C, strain PFK2, active compounds read low 1.01 | S. cerevisiae deletion strains, locus YMR231W, strain pep5, active compounds read low 0.992 | S. cerevisiae deletion strains, locus YNL071W, strain lat1, active compounds read low 0.996 | S. cerevisiae deletion strains, locus YNL183C, strain NPR1, active compounds read low 0.93 | S. cerevisiae deletion strains, locus YNL209W, strain ssb2, active compounds read low 0.991 | S. cerevisiae deletion strains, locus YNL248C, strain rpa49, active compounds read low 0.946 | S. cerevisiae deletion strains, locus YNL322C, strain KRE1 (second series), active compounds read low 0.986 | S. cerevisiae deletion strains, locus YNR049C, strain mso1, active compounds read low 0.985 | S. cerevisiae deletion strains, locus YOR001W, strain rrp6, active compounds read low 0.973 | S. cerevisiae deletion strains, locus YOR070C, strain gyp1, active compounds read low 0.993 | S. cerevisiae deletion strains, locus YOR080W, strain dia2, active compounds read low 0.987 | S. cerevisiae deletion strains, locus YOR083W, strain WHI5, active compounds read low 0.981 | S. cerevisiae deletion strains, locus YOR106W, strain vam3, active compounds read low 0.982 | S. cerevisiae deletion strains, locus YOR231W, strain MKK1, active compounds read low 0.968 | S. cerevisiae deletion strains, locus YOR265W, strain rbl2, active compounds read low 0.99 | S. cerevisiae deletion strains, locus YOR270C, strain vph1, active compounds read low 0.922 | S. cerevisiae deletion strains, locus YOR290C, strain snf2, active compounds read low 0.994 | S. cerevisiae deletion strains, locus YPL051W, strain arl3, active compounds read low 0.999 | S. cerevisiae deletion strains, locus YPL078C, strain atp4, active compounds read low 0.978 | S. cerevisiae deletion strains, locus YPL106C, strain sse1, active compounds read low 0.997 | S. cerevisiae deletion strains, locus YPL240C, strain hsp82, active compounds read low 0.986 | S. cerevisiae deletion strains, locus YPL256C, strain CLN2, active compounds read low 0.95
